# Measurements reported in ChEMBL document CHEMBL3988442, “University of Dundee, Small-Polar-MMV Screening Library” (2021).
# For some of these results: Potency and affinity values are given separately.
# How the values were obtained:
# Design in all cases: scale not given: direction of the effect not stated beside the values
# [1] = biological target: Protein translocase subunit SecA (Escherichia coli (strain K12)) (UniProt P10408); experiment: Assay to Identify E. coli SecA ATPase Inhibitors; format: functional; details: 30 µM
# [2] = biological target: T1, Ubiquitin-activating enzyme e1, putative (Leishmania donovani (strain BPK282A1)) (UniProt E9BSI1); experiment: Leishmania donovani Ubiquitin Activating Enzyme (LdE1); format: functional; details: 30 µM
# T1 sequence (whole entry): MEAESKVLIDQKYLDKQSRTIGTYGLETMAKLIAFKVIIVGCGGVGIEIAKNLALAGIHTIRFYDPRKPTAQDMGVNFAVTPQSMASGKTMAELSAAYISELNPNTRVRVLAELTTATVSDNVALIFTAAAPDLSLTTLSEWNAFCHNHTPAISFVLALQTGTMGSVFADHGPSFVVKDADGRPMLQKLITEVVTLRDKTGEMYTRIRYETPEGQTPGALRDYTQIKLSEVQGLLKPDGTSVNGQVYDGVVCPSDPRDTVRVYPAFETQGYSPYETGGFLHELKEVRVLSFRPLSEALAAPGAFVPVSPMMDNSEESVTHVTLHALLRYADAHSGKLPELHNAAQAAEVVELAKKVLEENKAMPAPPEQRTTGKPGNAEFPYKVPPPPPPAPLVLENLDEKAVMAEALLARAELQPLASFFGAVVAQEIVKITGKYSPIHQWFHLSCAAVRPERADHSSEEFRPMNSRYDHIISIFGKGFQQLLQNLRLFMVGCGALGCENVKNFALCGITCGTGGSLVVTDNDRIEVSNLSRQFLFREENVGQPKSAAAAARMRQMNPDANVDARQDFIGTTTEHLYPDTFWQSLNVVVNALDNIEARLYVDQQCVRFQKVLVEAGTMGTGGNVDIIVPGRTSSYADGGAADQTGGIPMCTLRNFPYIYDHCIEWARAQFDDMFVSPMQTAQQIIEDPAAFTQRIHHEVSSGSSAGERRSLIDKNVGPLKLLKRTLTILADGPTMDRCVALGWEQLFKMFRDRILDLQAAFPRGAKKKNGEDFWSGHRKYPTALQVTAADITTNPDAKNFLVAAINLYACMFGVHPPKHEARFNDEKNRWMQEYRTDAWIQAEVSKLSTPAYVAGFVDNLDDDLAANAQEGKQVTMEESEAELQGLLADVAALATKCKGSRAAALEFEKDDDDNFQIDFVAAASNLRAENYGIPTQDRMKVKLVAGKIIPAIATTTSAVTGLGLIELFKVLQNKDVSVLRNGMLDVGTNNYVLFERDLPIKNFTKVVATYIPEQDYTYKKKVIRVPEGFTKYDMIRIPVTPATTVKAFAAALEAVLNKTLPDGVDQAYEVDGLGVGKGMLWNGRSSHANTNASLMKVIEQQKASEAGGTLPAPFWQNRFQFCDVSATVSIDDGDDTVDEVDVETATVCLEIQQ
# [3] = biological target: AMP-activated protein kinase, AMPK (Homo sapiens) (UniProt P54646+O43741+P54619+Q9UGJ0+Q9Y478+Q13131+Q9UGI9); experiment: AMP-dependent Kinase enzyme assay. An in vitro enzyme assay that detects ADP turnover that is directly proportional to AMPK activity. This uses naive AMPK that is activated during the assay with MK-8722; format: functional; details: 30 µM
# [4] = biological target: Sialic acid-binding Ig-like lectin 9 (Homo sapiens) (UniProt Q9Y336); experiment: Hs-Siglec9 ALPHAscreen SOP 20170721; details: 10 µM
# Trypanosoma cruzi = experiment: Trypanosoma cruzi phosphomannomutase and mannose-1-phosphate guanylyltransferase assay; format: functional; details: 10 µM
# [5] = biological target: T2, Arginase-2, mitochondrial (Homo sapiens) (UniProt P78540); experiment: in vitro enzyme assay to detect the production of urea directly proportional to the activity of Arginase II; format: functional; details: 33.3 µM; further: in the data most compounds retested in dose-response had high values
# T2 sequence (whole entry): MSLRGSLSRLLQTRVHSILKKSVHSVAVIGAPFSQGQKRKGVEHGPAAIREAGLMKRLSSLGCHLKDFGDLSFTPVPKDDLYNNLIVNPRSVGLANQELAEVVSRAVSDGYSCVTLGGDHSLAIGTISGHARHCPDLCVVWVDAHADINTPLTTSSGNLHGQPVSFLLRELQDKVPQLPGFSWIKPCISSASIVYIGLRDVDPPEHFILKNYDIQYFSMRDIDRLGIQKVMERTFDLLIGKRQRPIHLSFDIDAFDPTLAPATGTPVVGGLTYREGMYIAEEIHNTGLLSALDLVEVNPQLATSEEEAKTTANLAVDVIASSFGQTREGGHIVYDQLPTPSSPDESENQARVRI
# [6] = biological target: T3, Proteasome subunit beta (Trypanosoma cruzi) (UniProt O96673); experiment: Trypanosoma cruzi proteasome chymotrypsin-like activity (TcProtChymo) assay.; further: in the data most compounds retested in dose-response had high values; format: functional; details: 9.37 µM
# T3 sequence (whole entry): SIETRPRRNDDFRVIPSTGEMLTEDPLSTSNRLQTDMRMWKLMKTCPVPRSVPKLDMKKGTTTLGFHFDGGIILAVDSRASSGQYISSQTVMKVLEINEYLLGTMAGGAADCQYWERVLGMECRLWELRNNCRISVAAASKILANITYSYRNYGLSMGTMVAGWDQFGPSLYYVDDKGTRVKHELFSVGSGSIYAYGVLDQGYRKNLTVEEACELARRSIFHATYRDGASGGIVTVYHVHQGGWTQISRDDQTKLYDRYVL
# Homo sapiens = species: Homo sapiens; experiment: To identify inhibition of the IFN signalling (Jak-Stat) pathway via expression of an eGFP reporter gene under the control of an IFN-stimulated response element (ISRE) containing MxA promoter.; format: functional; details: 30 µM
# [7] = biological target: T4, Tyrosyl-tRNA synthetase, putative (Trypanosoma cruzi (strain CL Brener)) (UniProt Q4DSP6); experiment: Trypanosoma cruzi tyrosyl tRNA synthetase (TcYRS) _High Tyrosine SOP; format: functional; details: 30 µM; further: in the data most compounds retested in dose-response had high values
# T4 sequence (whole entry): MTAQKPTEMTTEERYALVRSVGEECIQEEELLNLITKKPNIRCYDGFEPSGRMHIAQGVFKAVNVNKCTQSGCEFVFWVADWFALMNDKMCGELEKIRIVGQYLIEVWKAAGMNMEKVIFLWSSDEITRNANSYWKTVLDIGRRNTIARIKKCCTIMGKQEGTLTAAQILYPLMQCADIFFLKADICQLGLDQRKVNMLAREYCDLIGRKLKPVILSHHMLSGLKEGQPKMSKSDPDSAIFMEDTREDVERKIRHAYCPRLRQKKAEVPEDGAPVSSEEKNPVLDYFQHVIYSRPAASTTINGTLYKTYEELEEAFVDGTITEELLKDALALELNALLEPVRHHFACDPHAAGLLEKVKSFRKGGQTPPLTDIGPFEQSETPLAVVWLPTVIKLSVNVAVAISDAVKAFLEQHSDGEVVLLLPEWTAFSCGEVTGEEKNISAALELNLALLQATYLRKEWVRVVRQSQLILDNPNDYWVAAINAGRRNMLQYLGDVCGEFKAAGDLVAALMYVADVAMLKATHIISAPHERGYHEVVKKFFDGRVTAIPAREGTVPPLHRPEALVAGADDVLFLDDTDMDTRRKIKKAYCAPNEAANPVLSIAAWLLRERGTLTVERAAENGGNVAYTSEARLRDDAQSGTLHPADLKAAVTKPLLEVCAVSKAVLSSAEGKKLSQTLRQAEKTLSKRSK
# [8] = biological target: T4, Tyrosyl-tRNA synthetase, putative (Trypanosoma cruzi (strain CL Brener)); experiment: Trypanosoma cruzi tyrosyl tRNA synthetase (TcYRS) SOP; format: functional; details: 30 µM
# [9] = biological target: Chromo domain-containing protein 1 (Saccharomyces cerevisiae (strain ATCC 204508 / S288c) (Baker's yeast)) (UniProt P32657); experiment: ScCHD-1 Enzyme Inhibition Assay; format: functional; details: 30 µM; further: in the data most compounds retested in dose-response had high values
# Chain of Chromo domain-containing protein 1 (Saccharomyces cerevisiae (strain ATCC 204508 / S288c) (Baker's yeast)) (P32657 whole entry, the tested form may be a part): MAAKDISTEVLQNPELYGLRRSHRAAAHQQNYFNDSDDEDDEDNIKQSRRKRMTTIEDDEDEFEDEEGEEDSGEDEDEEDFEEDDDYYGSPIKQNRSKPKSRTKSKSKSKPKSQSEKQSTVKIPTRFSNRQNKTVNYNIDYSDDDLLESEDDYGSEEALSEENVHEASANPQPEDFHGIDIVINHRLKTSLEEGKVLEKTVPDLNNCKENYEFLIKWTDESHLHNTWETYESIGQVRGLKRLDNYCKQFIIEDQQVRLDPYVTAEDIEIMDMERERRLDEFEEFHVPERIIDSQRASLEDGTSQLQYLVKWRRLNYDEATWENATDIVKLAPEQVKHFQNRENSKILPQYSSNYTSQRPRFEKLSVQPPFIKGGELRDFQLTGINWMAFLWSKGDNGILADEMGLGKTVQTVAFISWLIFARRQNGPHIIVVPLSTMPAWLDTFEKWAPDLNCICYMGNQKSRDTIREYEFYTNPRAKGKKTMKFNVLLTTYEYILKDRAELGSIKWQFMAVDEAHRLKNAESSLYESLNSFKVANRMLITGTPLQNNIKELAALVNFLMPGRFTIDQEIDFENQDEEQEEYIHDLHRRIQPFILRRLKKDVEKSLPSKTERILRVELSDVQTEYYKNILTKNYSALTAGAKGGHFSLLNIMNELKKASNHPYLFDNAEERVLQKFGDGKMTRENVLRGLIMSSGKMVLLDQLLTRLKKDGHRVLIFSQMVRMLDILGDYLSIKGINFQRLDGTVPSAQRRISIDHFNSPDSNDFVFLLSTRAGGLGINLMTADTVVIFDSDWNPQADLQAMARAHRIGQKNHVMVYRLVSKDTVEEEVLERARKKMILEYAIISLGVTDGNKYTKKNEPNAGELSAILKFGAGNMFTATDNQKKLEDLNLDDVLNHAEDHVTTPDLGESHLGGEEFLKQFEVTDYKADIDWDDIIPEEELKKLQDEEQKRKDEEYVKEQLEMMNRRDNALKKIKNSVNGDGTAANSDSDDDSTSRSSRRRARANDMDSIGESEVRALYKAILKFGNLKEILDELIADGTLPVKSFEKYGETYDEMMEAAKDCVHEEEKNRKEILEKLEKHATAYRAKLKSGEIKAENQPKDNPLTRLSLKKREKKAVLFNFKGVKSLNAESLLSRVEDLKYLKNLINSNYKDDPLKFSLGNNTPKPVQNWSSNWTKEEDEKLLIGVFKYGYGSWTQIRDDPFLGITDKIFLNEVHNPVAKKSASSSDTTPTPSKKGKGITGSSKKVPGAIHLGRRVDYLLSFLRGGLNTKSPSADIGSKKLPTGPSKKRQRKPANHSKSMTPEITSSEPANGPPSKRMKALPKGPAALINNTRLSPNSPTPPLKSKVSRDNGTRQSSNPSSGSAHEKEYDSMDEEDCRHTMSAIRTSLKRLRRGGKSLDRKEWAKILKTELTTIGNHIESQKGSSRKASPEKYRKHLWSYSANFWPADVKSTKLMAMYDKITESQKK
# Chain of Protein translocase subunit SecA (Escherichia coli (strain K12)) (P10408 whole entry): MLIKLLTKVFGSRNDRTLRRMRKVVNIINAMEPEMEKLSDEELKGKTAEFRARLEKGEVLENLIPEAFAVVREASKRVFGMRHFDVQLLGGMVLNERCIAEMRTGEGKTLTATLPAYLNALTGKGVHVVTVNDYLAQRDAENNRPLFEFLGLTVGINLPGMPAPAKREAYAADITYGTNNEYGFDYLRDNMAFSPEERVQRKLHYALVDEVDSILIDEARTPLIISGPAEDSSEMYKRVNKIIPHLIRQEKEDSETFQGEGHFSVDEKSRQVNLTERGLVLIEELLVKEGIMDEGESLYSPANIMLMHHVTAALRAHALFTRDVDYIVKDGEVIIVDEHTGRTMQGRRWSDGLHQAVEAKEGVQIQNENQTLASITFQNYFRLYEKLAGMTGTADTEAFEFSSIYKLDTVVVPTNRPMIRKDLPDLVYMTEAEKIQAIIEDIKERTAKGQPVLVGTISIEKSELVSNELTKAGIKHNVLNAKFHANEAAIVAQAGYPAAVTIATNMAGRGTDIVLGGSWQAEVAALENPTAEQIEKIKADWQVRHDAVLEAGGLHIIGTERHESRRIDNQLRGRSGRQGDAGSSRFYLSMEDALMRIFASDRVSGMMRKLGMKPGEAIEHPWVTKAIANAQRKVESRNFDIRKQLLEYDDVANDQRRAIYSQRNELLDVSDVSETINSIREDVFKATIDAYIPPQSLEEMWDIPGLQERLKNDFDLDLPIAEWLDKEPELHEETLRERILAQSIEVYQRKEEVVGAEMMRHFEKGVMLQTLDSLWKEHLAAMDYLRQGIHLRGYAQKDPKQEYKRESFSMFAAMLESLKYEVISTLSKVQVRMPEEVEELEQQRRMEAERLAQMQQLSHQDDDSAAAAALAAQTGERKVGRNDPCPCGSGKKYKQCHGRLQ
# Chain of Sialic acid-binding Ig-like lectin 9 (Homo sapiens) (Q9Y336 whole entry): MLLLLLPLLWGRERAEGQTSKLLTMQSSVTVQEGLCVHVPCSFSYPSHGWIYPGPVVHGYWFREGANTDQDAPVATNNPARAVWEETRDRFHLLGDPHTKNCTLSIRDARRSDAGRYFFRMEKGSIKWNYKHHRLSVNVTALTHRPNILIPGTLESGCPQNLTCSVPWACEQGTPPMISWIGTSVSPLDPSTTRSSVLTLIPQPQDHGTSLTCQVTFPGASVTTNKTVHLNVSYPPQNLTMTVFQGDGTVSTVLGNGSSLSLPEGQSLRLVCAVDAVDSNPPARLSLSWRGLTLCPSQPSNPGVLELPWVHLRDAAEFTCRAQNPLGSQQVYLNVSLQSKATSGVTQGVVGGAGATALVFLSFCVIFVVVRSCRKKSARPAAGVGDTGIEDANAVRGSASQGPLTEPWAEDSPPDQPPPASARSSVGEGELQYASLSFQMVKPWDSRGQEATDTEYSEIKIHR
Structure (SMILES),Percent Effect [1] [%],Percent Effect [2] [%],Percent Effect [3] [%],Percent Effect [4] [%],Percent Effect (Trypanosoma cruzi) [%],Percent Effect [5] [%],Percent Effect [6] [%],Percent Effect (Homo sapiens) [%],Percent Effect [7] [%],Percent Effect [8] [%],Percent Effect [9] [%]
COc1ccc(C(=O)N2CCC(Nc3cccnn3)CC2)c(OC)c1,1.87,-3.8,3.46,2.44,-4.41,5.38,0.858,0.418,-1.04,2.53,-16
CC(C)c1nccn1C1CCCN(C(=O)c2ccnc(N(C)C)c2)C1 (stereo not given),-2.97,-7.79,-1.67,-1.25,0.0979,1.47,10.6,18.4,1.91,-11.8,-18.1
COc1ccc(C(=O)N2CCCC(C)C2)cc1F (stereo not given),-4.09,24.3,-19.3,-3.4,2.17,-15.6,16.2,18.6,4.43,18.5,-9.54
CCn1nnc2c1C(COC)CN(C(=O)COc1ccccc1)C2 (stereo not given),-3.61,0,-1.01,-0.576,-2.73,0,10.4,-3.63,5.94,3.66,9.82
O=C(C1CCC1)N1CCN(c2snc3ccccc23)CC1,-4.56,1.27,21,-7.26,-0.718,9.25,5.83,25.3,-4.17,-12.7,-2
CN(C)C(=O)NC1COC2(CCN(Cc3ccccc3)CC2)C1 (stereo not given),-6.16,0,7.68,-1.66,-3.94,1.17,6.26,21.5,-3.19,-6.41,-1.6
Cc1ccc(C)c(NC(=O)N(C)Cc2cnn(C)c2)c1,-3.08,21.6,-1.59,-5.73,-5.94,-0.401,11.3,20.3,7.39,16.1,-4.13
O=C(CSc1ccc2c(c1)OCCO2)NS(=O)(=O)C1CCCCC1,-2.58,-1.39,3.64,-7.65,-6.71,3.09,11.4,9.49,-1.05,-5.13,-0.962
Cn1cc(CCC(=O)N2CCN(Cc3ccncc3)CC2)cn1,-7.43,15.6,3.53,-6.41,-4.87,-1.42,4.22,2.24,6.8,14.6,-5.86
COc1cc(C2CC(=O)Oc3cc(C)[nH]c(=O)c32)ccc1OC(F)F (stereo not given),-2.55,17.3,-1.47,-4.76,-5.3,-6.16,19,7.6,3.17,12.8,-13
CCc1noc(C(C)N(C)CC(=O)Nc2ccc(C)cc2)n1 (stereo not given),-4.41,0,2.85,1.79,-2.55,-0.455,-0.887,-0.282,-1.07,-2.5,2.11
CN(C)CCn1c(=O)oc2ccc(NC(=O)c3cc(Cl)c[nH]3)cc21,-3.23,2.67,0.098,6.1,-3.41,4.17,13.6,10.7,19.1,21,-7.97
Cc1noc(C(C)C)c1C(=O)NCc1cccc(N(C)C)c1,-7.07,18.2,-6.12,-1.43,-6.74,-2.49,8.28,33,4.85,9.76,-8
O=C(CC1CCCO1)NCc1ccccc1Cn1cncn1 (stereo not given),-2.25,15.8,-5.58,-5.97,-7.75,4.32,9.39,3.32,4.43,23.5,-2.47
CC(O)CN1CCN(C(=O)c2ccc3c(c2)COC3)CC1 (stereo not given),-5,10.1,-4.14,3.8,6.14,-4.18,3.19,-12.6,4.43,16.5,-13.8
c1cnnc(N2CCCC(NCc3ccc(-n4cccn4)cc3)C2)c1 (stereo not given),-0.865,-5.2,14.6,4.94,-0.686,1.9,1.7,20.3,0.952,7.06,-7.51
CC(C)Nc1nc2c(cc1C(=O)N(C)C)CCNCC2,-4.01,16,4.22,9.77,-0.772,-24.6,5.47,-7.58,0,-7.5,-4.61
CC(=O)N1CCC(Cc2cnc(-c3c(C)n[nH]c3C)cn2)C1 (stereo not given),-5.08,0,10,-2.02,1.97,0.233,4.67,-10.8,3.19,1.28,0.0811
CC(=O)Nc1nc(C2CCN(C(C)=O)CC2)cs1,0.424,8,6.04,-0.593,-4.33,0.699,11.2,4.06,6.38,6.41,-3.5
CCn1ccnc1CN1CCN(Cc2ccc(C#N)cc2)CC1,-5.95,21.1,-10.9,-5.15,9.96,-4.6,15.9,19.8,3.43,19.5,-11.6
